8 sequences from PMC7862700, “An all-to-all approach to the identification of sequence-specific readers for epigenetic DNA modifications on cytosine” can be followed below.

Assay in all cases: DAPPL (digital affinity profiling via proximity ligation, sequencing); 10 mM Tris-HCl pH 7.5, 50 mM NaCl, 1 mM DTT, 4% glycerol, room temperature, 30 min; GST-TFs on glutathione beads, 16-mer random dsDNA library, 0.1% formaldehyde crosslink after washing; high values mean tight binding
What all share (conditions): protein: recombinant; tags: N-terminal GST; dsDNA, one strand shown

The target of test [1] is T1, ERF (Homo sapiens, UniProt P50548 1-548).
T1 sequence: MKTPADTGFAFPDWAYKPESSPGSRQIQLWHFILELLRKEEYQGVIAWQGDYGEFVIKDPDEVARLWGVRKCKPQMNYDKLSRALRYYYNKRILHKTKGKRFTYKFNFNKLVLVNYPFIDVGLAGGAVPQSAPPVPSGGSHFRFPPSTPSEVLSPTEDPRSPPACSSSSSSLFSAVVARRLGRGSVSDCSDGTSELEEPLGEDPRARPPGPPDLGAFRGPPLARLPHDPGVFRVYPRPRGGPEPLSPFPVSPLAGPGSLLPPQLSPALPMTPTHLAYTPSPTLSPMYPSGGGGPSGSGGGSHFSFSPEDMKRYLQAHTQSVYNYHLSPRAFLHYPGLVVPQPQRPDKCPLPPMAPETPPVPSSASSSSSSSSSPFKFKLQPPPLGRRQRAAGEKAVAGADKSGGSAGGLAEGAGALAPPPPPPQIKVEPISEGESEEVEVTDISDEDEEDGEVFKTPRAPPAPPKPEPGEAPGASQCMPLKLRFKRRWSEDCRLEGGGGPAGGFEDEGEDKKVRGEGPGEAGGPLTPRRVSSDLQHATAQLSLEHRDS
In outline:
(§1)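 Binding signal is each hexamer's read frequency for a factor divided by its frequency in the tag-only sample. The factors were GST-fused human transcription factors from yeast, captured on glutathione beads, DNA-barcoded and pooled with that sample. Pools were incubated with 200 nmole of a random double-stranded 16-mer DNA library in Tris/NaCl/DTT/glycerol buffer at room temperature for 30 min, then washed, crosslinked with 0.1% formaldehyde, proximity-ligated with BsaI/T4 ligase (1 h, 37 °C), PCR-amplified and sequenced on an Illumina NextSeq500.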

The target in test [2] is T2, ETV3L (Homo sapiens, UniProt Q6ZN32 1-361).
T2 sequence: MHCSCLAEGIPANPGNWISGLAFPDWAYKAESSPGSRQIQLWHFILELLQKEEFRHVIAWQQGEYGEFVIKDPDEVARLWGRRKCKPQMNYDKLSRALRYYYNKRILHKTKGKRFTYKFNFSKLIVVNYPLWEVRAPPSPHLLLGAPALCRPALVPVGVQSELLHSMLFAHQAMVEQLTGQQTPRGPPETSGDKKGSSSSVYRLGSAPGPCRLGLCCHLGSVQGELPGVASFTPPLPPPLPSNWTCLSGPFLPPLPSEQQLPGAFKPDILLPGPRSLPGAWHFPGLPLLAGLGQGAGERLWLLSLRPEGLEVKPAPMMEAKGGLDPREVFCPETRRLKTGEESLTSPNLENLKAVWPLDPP
Put shortly: as §1

Test [3] deals with T3, ETS2 (Homo sapiens, UniProt P15036 1-469).
T3 sequence: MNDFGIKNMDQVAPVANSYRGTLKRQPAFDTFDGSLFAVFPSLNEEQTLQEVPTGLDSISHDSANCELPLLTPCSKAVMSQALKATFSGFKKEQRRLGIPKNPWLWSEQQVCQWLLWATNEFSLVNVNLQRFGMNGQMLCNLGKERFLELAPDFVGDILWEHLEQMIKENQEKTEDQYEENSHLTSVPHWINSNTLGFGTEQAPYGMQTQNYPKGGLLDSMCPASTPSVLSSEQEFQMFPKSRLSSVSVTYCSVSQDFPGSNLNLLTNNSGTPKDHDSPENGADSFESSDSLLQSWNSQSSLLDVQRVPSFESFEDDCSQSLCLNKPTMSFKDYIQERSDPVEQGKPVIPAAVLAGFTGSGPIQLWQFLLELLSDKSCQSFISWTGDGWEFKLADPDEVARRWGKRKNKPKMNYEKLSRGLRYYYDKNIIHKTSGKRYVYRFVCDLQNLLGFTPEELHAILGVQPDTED
In outline:
as §1

Test [4] has as its target T4, SPDEF (Homo sapiens, UniProt O95238 1-335).
T4 sequence: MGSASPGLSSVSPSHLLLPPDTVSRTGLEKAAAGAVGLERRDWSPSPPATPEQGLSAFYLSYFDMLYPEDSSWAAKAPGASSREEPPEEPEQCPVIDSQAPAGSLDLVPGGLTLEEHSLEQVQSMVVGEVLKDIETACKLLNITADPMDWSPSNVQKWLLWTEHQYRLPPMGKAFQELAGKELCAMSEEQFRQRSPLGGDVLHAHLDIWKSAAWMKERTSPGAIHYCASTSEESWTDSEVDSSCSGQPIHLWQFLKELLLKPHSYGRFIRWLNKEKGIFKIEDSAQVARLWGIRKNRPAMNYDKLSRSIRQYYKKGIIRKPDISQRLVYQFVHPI
Put shortly: as §1

Test [5] deals with T5, ETV7 (Homo sapiens, UniProt Q9Y603 1-341).
T5 sequence: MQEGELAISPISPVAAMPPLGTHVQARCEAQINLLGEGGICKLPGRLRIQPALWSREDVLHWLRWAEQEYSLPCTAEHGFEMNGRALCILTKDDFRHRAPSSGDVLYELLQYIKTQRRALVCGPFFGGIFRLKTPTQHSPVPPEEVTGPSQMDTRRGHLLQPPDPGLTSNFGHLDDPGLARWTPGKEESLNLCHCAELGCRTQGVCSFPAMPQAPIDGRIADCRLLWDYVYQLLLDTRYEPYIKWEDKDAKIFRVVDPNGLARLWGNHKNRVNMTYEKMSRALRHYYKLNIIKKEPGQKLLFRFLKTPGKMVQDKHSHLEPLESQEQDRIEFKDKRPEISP
In outline:
as §1

Test [6] addresses T6, ELF5 (Homo sapiens, UniProt Q9UKW6-2 1-255).
T6 sequence: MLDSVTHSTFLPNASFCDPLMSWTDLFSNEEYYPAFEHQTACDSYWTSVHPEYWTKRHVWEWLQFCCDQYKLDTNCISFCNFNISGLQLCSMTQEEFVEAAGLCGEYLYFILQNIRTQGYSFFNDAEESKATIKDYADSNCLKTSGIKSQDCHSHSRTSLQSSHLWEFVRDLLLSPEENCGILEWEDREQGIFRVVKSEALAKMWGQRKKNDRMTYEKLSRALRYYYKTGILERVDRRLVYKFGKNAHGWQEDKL
Put shortly:
as §1

The target of test [7] is T7, ETV3 (Homo sapiens, UniProt P41162-2 1-143).
T7 sequence: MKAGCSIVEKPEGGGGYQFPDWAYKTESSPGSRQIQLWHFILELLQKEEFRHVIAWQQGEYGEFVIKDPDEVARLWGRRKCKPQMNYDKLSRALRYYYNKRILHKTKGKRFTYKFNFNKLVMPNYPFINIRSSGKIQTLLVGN
Put shortly: as §1

The target in test [8] is ETV6 (Homo sapiens, UniProt P41212 1-452). In outline:
as §1

ETV6, sequence (P41212 whole entry): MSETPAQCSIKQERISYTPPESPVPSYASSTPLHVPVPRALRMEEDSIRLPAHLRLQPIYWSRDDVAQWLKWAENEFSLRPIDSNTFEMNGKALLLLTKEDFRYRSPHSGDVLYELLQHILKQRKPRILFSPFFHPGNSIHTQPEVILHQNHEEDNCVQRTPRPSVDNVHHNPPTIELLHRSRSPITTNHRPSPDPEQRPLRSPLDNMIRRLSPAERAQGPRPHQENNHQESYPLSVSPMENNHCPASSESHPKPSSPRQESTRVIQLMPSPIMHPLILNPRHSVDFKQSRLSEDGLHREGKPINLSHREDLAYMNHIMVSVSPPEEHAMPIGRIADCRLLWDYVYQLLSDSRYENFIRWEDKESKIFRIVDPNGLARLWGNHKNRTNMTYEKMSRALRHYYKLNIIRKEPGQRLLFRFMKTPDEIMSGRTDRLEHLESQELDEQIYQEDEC

With CTCTCT, the binding signal in test [1] was 1.63 fold enrichment (6-mer frequency, TF over GST control); in test [2], 1.6 fold enrichment (6-mer frequency, TF over GST control); in test [3], 1.43 fold enrichment (6-mer frequency, TF over GST control); in test [4], 1.59 fold enrichment (6-mer frequency, TF over GST control); in test [5] it was 1.56 fold enrichment (6-mer frequency, TF over GST control); in test [6] it was 1.41 fold enrichment (6-mer frequency, TF over GST control). For the same sequence, the binding signal in test [7] is 1.68 fold enrichment (6-mer frequency, TF over GST control); in test [8], 1.59 fold enrichment (6-mer frequency, TF over GST control).
As for TTCACG, the binding signal in test [1] is 1.44 fold enrichment (6-mer frequency, TF over GST control); in test [2], 1.32 fold enrichment (6-mer frequency, TF over GST control); in test [3], 1.34 fold enrichment (6-mer frequency, TF over GST control); in test [4] it was 1.34 fold enrichment (6-mer frequency, TF over GST control); in test [5], 1.43 fold enrichment (6-mer frequency, TF over GST control); in test [6] it was 1.38 fold enrichment (6-mer frequency, TF over GST control). Also, the binding signal in test [7] was 1.35 fold enrichment (6-mer frequency, TF over GST control); in test [8], 1.43 fold enrichment (6-mer frequency, TF over GST control).
Take CTCATT: the binding signal is 1.35 fold enrichment (6-mer frequency, TF over GST control) in test [1]; 1.47 fold enrichment (6-mer frequency, TF over GST control) in test [2]; 1.49 fold enrichment (6-mer frequency, TF over GST control) in test [3]; 1.33 fold enrichment (6-mer frequency, TF over GST control) in test [4]; 1.29 fold enrichment (6-mer frequency, TF over GST control) in test [5]; 1.5 fold enrichment (6-mer frequency, TF over GST control) in test [6]. Besides, the binding signal in test [7] is 1.39 fold enrichment (6-mer frequency, TF over GST control); in test [8], 1.45 fold enrichment (6-mer frequency, TF over GST control).
In the case of AAAATG, the binding signal in test [1] was 1.21 fold enrichment (6-mer frequency, TF over GST control); in test [2], 1.24 fold enrichment (6-mer frequency, TF over GST control); in test [3] it was 1.21 fold enrichment (6-mer frequency, TF over GST control); in test [4], 1.08 fold enrichment (6-mer frequency, TF over GST control); in test [5], 1.28 fold enrichment (6-mer frequency, TF over GST control); in test [6] it was 1.24 fold enrichment (6-mer frequency, TF over GST control). Further, the binding signal in test [7] was 1.2 fold enrichment (6-mer frequency, TF over GST control); in test [8], 1.24 fold enrichment (6-mer frequency, TF over GST control).
In the case of CTGGCT, the binding signal in test [1] was 1.43 fold enrichment (6-mer frequency, TF over GST control); in test [2], 1.3 fold enrichment (6-mer frequency, TF over GST control); in test [3], 1.19 fold enrichment (6-mer frequency, TF over GST control); in test [4] it was 1.23 fold enrichment (6-mer frequency, TF over GST control); in test [5], 1.38 fold enrichment (6-mer frequency, TF over GST control); in test [6], 1.19 fold enrichment (6-mer frequency, TF over GST control). The binding signal in test [7] was 1.18 fold enrichment (6-mer frequency, TF over GST control); in test [8], 1.18 fold enrichment (6-mer frequency, TF over GST control).
Consider TTATCT, for which the binding signal in test [1] is 1.23 fold enrichment (6-mer frequency, TF over GST control); in test [2], 1.44 fold enrichment (6-mer frequency, TF over GST control); in test [3], 1.35 fold enrichment (6-mer frequency, TF over GST control); in test [4], 1.24 fold enrichment (6-mer frequency, TF over GST control); in test [5], 1.15 fold enrichment (6-mer frequency, TF over GST control); in test [6], 1.22 fold enrichment (6-mer frequency, TF over GST control). Moreover, the binding signal in test [7] is 1.28 fold enrichment (6-mer frequency, TF over GST control); in test [8], 1.25 fold enrichment (6-mer frequency, TF over GST control).
For the sequence CCCGCA, the binding signal was 1.24 fold enrichment (6-mer frequency, TF over GST control) in test [1]; 1.22 fold enrichment (6-mer frequency, TF over GST control) in test [2]; 1.18 fold enrichment (6-mer frequency, TF over GST control) in test [3]; 1.27 fold enrichment (6-mer frequency, TF over GST control) in test [4]; 1.31 fold enrichment (6-mer frequency, TF over GST control) in test [5]; 1.27 fold enrichment (6-mer frequency, TF over GST control) in test [6]. Also, the binding signal in test [7] was 1.2 fold enrichment (6-mer frequency, TF over GST control); in test [8] it was 1.25 fold enrichment (6-mer frequency, TF over GST control).
For CCCGCC, the binding signal is 1.53 fold enrichment (6-mer frequency, TF over GST control) in test [1]; 1.56 fold enrichment (6-mer frequency, TF over GST control) in test [2]; 1.38 fold enrichment (6-mer frequency, TF over GST control) in test [3]; 1.39 fold enrichment (6-mer frequency, TF over GST control) in test [4]; 1.48 fold enrichment (6-mer frequency, TF over GST control) in test [5]; 1.45 fold enrichment (6-mer frequency, TF over GST control) in test [6]. Also, the binding signal in test [7] was 1.47 fold enrichment (6-mer frequency, TF over GST control); in test [8], 1.63 fold enrichment (6-mer frequency, TF over GST control).
